Results as given in PubChem BioAssay (NCATS).
“And” between values parts separate entries of the source, which are not always exact repeats. Equal entries are not always repeated. Results filed as inconclusive are left out. The source made the active and inactive calls. Unless noted, calls follow the shape of the dose curve; as a rule, active = well fitted curve in the direction sought with a large enough effect; inconclusive = small, poorly fitted or top-dose-only effect, or another doubt; inactive = no such curve, though single readings can be large; an effect the other way counts as inactive or inconclusive.

Key:
[1] = Primary qHTS for inhibitors of nuclear receptor binding SET domain protein 2 (NSD2) in an isogenic RCH-ACV NSD2 p.E1099K mutant (9B) (AID 1645876); also: nearly all actives have a fitted effect of over 70% in size; also: potency is read from the fitted curve at half-maximal effect
[2] = Primary qHTS for inhibitors of nuclear receptor binding SET domain protein 2 (NSD2) in an RCH-ACV wild type WT cells (2C) (AID 1645877); also: nearly all actives have a fitted effect of over 70% in size; also: potency is read from the fitted curve at half-maximal effect
[3] = target: Catechol O-methyltransferase (Homo sapiens) (UniProt P21964); assay: Confirmatory Screen for Target Class Profiling of Small Molecule Inhibitors of Methyltransferases (AID 1745852; calls by dose curve; also: potency is read from the fitted curve at half-maximal effect; as to activity change, negative = inhibition: % is scaled to controls: 0 for no effect and ±100 for the full control effect); settings: MTase-Glo luminescence, SAH detection, recombinant enzyme; measured here: COMT max response; stronger effect = lower value
Chain of Catechol O-methyltransferase (Homo sapiens) (P21964 whole entry, looked up): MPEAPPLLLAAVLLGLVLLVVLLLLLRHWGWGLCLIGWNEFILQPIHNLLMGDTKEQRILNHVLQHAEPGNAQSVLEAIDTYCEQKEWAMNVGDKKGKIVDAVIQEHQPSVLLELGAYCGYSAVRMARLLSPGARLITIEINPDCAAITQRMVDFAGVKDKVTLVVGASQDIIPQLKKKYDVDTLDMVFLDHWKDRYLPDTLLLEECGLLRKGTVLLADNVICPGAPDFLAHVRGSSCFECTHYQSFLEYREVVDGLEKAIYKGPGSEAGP

[4] = target: Guanidinoacetate N-methyltransferase (Homo sapiens) (UniProt Q14353); assay: as above; settings: activity change, negative = inhibition: at 57.3 µM (top of the series) unless noted
[5] = target: Nicotinamide N-methyltransferase (Homo sapiens) (UniProt P40261); assay: as above; settings: MTase-Glo luminescence, SAH detection, recombinant enzyme; measured here: NNMT max response; stronger effect = lower value
Chain of Nicotinamide N-methyltransferase (Homo sapiens) (P40261 whole entry, looked up): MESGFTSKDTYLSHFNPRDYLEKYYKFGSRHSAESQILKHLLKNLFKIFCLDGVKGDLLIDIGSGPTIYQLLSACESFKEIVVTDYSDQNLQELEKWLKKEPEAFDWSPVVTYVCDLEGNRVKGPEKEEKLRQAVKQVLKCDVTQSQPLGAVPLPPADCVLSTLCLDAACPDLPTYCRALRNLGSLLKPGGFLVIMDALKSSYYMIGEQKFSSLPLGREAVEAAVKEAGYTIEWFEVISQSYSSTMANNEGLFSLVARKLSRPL

[6] = target: Phenylethanolamine N-methyltransferase (Homo sapiens) (UniProt P11086); assay: as above; settings: MTase-Glo luminescence, SAH detection, recombinant enzyme; measured here: PNMT max response; stronger effect = lower value
Chain of Phenylethanolamine N-methyltransferase (Homo sapiens) (P11086 whole entry, looked up): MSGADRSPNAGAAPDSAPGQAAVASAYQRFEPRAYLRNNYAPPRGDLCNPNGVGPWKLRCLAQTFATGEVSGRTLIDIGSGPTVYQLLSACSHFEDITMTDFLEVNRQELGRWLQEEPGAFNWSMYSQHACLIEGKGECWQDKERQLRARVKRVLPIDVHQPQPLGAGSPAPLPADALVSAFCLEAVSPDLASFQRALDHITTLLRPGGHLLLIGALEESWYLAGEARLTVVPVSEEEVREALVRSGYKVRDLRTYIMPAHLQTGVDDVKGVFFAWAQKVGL

[7] = target: Glutathione peroxidase 1 (Homo sapiens) (UniProt P07203); assay: Primary qHTS Assay for Inhibitors of Recombinant Selenoprotein Glutathione Peroxidase 1 (GPX1) (AID 1845191); also: nearly all actives have a fitted effect of over 65% in size
Chain of Glutathione peroxidase 1 (Homo sapiens) (P07203 whole entry, looked up): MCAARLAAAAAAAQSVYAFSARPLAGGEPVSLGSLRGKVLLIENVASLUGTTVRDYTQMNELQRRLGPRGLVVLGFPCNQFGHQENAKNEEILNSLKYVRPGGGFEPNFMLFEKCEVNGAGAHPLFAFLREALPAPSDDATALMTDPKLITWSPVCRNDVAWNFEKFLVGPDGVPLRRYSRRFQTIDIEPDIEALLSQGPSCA
How it was run: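 GR-coupled readout: NADPH consumption tracked by fluorescence, ex 340/em 450 nm, at t=0 and after 15 min at RT. Final mix 10 nM GPX1, 1 mM GSH, 0.5 mM CHP, 0.5 mM NADPH, 100 nM GR, 0.01% BSA, following 30 min enzyme–compound preincubation.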

[8] = NCATS anti-infectives library activity on HEK293 viability as a counter-qHTS vs the C. elegans viability qHTS (AID 1745854);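 also: HEK293 cells exposed to compounds for 24 hr before the viability read; % is scaled to controls: 0 for no effect and ±100 for the full control effect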
How it was run: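 Counter-screen for cytotoxicity: HEK293, 24 hr, 37C, compounds up to 41.7 uM final (a dilution series, 1:5). Readout CellTiter-Glo luminescence, 10 min RT. Digitonin control, 83.3 uM final.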

[9] = NCATS anti-infectives library activity on the primary C. elegans qHTS viability assay (AID 1745855; calls by dose curve)
How it was run: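 GFP read-out by 488 nm laser cytometry at day 0, 3 and 7, gated on object perimeter, area and peak intensity, scored viability of PE254-GFP-FLuc worms exposed to compound in S medium with bacterial capsules at 21 °C.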

[10] = Viability counterscreen for antagonist of constitutive androstane receptor (CAR) against the NCATS DSHEA and TCM libraries (AID 1794837);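 also: compound exposure lasted 24 h before viability reading; 0% is about no effect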
How it was run: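 Cell viability, CellTiter-Fluor, Ex/Em 405/540 nm, 1 h at 37C. HepG2-CYP2B6-hCAR, 2,500 cells/well; cpds + CITCO 48 uM final (antagonist mode), 24 h, 37C/5% CO2.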

[11] = target: Nuclear receptor subfamily 1 group I member 3 (Homo sapiens) (UniProt Q14994); assay: Primary qHTS for agonist of constitutive androstane receptor (CAR) against the NCATS DSHEA and TCM libraries (AID 1794839);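 also: HepG2 cells expressing human CAR with a CYP2B6 reporter plus PK11195 antagonist; 0% is about no effect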
Chain of Nuclear receptor subfamily 1 group I member 3 (Homo sapiens) (Q14994 whole entry, looked up): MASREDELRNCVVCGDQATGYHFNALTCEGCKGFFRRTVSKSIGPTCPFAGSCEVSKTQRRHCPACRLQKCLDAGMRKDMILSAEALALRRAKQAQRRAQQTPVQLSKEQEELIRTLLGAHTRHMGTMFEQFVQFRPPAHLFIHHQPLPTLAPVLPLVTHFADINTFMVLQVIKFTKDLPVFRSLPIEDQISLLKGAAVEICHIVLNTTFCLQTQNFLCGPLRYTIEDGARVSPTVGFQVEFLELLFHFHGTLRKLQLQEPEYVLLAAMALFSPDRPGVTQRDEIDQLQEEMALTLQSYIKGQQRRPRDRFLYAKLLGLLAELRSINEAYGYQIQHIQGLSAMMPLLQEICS
How it was run: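 Luminescence from ONE-Glo luciferase was the agonist read-out in HepG2-CYP2B6-hCAR cells exposed 24 h to test substances. Wells also held the CAR antagonist PK11195 at 0.75 µM final. Viability was by CellTiter-Fluor fluorescence.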

[12] = HepG2 viability counterscreen (readout 2: ATP content) against the NCATS DSHEA and TCM libraries (AID 1794840); also: 0% is about no effect
How it was run: (§1)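 1,000 HepG2 cells/well, 4 h attach; compounds ~24 h, 37C/5% CO2. Readout 1: GF-AFC 25 uM final, 30 min, fluorescence 380/510 nm. Readout 2: CellTiter-Glo, 30 min RT, luminescence.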

[13] = HepG2 viability counterscreen (readout 1: protease activity) against the NCATS DSHEA and TCM libraries (AID 1794841);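 also: cells exposed to compounds for about 24 h before the protease read; 0% is about no effect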
How it was run: as §1

For COc1ccc(CCO[C@@H]2O[C@H](CO[C@@H]3OC[C@H](O)[C@H](O)[C@H]3O)[C@@H](O)[C@H](O)[C@H]2O)cc1, the Potency [1] was “inactive”, the Potency [2] was “inactive” and the activity [3] was -55.1%. It also gave an activity change, negative = inhibition [4] of 2.09% [at 29.8 µM], an activity [5] of 1.01% and an activity [6] of 1.06%. For the same compound, the Potency [7] was “inactive”.

For Cc1ccc([N+](=O)[O-])cc1S(=O)(=O)N(C)/N=C/c1cnc2ccc(Br)cn12, the Potency [1] was 12.9 nM (active) and 93.4 nM (active), the Potency [2] was 20.6 nM (active) and 74.2 nM (active) and the activity [3] was -16.2%. The Potency [4] was 30.4 µM (active), the activity [5] was -33.8% and the activity [6] was -16.6%. For the same compound, the Potency [7] was “inactive”.

For CC(C)c1c2cc(-c3ccnc(NC4CCC(NC5CCOCC5)CC4)n3)ccc2nn1C (stereo not given), the Potency [1] was 163 nM (active) and 148 nM (active), the Potency [2] was 129 nM (active) and 93.4 nM (active) and the activity [3] was -27.8%. The Potency [4] was 38.3 µM (active), the activity [5] was -14.6% and the activity [6] was -25.7%.

In the case of CC1=C(CCC(C)O[C@@H]2O[C@H](CO)[C@@H](O)[C@H](O)[C@H]2O)C(C)(C)CCC1=O (stereo not given in full), the Potency [1] is reported as “inactive”, the Potency [2] is reported as “inactive” and the activity [3] is reported as -64%. The activity change, negative = inhibition [4] was -3.78%, the activity [5] was -4.03% and the activity [6] was -0.201%. For the same compound, the Potency [7] was “inactive”.

In the case of CC1CCC2(CO)C(C(=O)O)=CCCC2C1(C)CCc1ccoc1 (stereo not given), the Potency [1] is reported as “inactive”, the Potency [2] is reported as “inactive” and the activity [3] is reported as -92.5%. It also gave an activity change, negative = inhibition [4] of 0%, an activity [5] of 1.37% and an activity [6] of 1.68%. The Potency [7] was “inactive”.

In the case of C[C@H](NC(=O)CCc1nc2ccccc2c(=O)[nH]1)c1ccccc1, the Potency [1] is reported as “inactive”, the Potency [2] is reported as “inactive” and the Potency [8] is reported as “inactive”. For the same compound, the Potency [9] was “inactive” and the Potency [7] was “inactive”.

In the case of OC[C@H]1O[C@@H](OC[C@H]2O[C@@H](OC/C=C/c3ccccc3)[C@H](O)[C@@H](O)[C@@H]2O)[C@@H](O)[C@@H]1O, the Potency [1] is reported as “inactive”, the Potency [2] is reported as “inactive” and the outcome [10] is reported as “inactive”. For the same compound, the outcome [11] was “inactive”, the outcome [12] was “inactive” and the outcome [13] was “inactive”. The Potency [7] was “inactive”.

In the case of CCN(CC)c1ccc2c(O)c(C=Nc3ccc(CC(=O)O)c(-c4c5c(nc6ccccc46)CCC(C(=O)NN)C5)c3)c(=O)oc2c1 (stereo not given), the Potency [1] is reported as 2.9 µM (active), the Potency [2] is reported as 4.59 µM (active) and the activity [3] is reported as -17%. The Potency [4] was 34.1 µM (active), the activity [5] was -14% and the activity [6] was -22%. The Potency [7] was “inactive”.

For CC(C)c1cc(C(=O)N2CC[C@@H](NC(=O)C3CC3)C2)n[nH]1, the Potency [1] was “inactive”, the Potency [2] was “inactive” and the Potency [8] was “inactive”. For the same compound, the Potency [7] was “inactive”.

With C=C(C)C1CCC2(C(=O)O)CCC3(C(=O)O)C(CCC4C5(C)CCC(O)C(C)(C(=O)O)C5CCC43C)C12 (stereo not given) the Potency [1] was “inactive”, the Potency [2] was “inactive” and the Potency [7] was “inactive”.

With CC1=CC(=O)C2(OC3OC(C)C(O)C(OC(=O)/C=C/c4ccccc4)C3O)C=COC(OC3OC(CO)C(O)C(O)C3O)C12 (stereo not given) the Potency [1] was “inactive”, the Potency [2] was “inactive” and the activity [3] was -48.2%. The activity change, negative = inhibition [4] was -2.18% [at 19.1 µM], the activity [5] was -1.08% and the activity [6] was 1.5%. The Potency [7] was “inactive”.

In the case of C=C(C)C(=O)OC1CC2(C)OC(=CC2=O)C(=C)CC2OC(=O)C(COC)C12 (stereo not given), the Potency [1] is reported as 4.01 µM (active), the Potency [2] is reported as 1.79 µM (active) and the activity [3] is reported as -94%. It also gave an activity change, negative = inhibition [4] of -5.17%, an activity [5] of -5.26% and an activity [6] of -4.08%. For the same compound, the Potency [7] was “inactive”.

With CC1=CC(=O)CC(C)(C)C1CCC(C)O[C@@H]1O[C@H](CO[C@@H]2OC[C@@H](O)[C@H](O)[C@H]2O)[C@@H](O)[C@H](O)[C@H]1O (stereo not given in full) the Potency [1] was “inactive”, the Potency [2] was “inactive” and the activity [3] was -54.5%. For the same compound, the activity change, negative = inhibition [4] was 0% [at 29.8 µM], the activity [5] was 0.168% and the activity [6] was 0.0687%. The Potency [7] was “inactive”.

For Cc1cc(O)c(-c2ccc([C@@H](C)CN(C)C)cc2)c2c1[nH]c(=O)c1sccc12, the Potency [1] was 0.0742 µM (active), the Potency [2] was 0.0742 µM (active) and the activity [3] was -22.7%. It also gave an activity change, negative = inhibition [4] of -6.59%, an activity [5] of -64.6% and an activity [6] of -48.7%. The Potency [7] was “inactive”.

With CC1(C)CC[C@]2(C(=O)O[C@@H]3O[C@H](CO)[C@@H](O)[C@H](O)[C@H]3O)CC[C@]3(C)C(=CCC4[C@@]5(C)C[C@@H](O)[C@H](O)[C@@](C)(CO)C5CC[C@]43C)C2[C@@H]1O (stereo not given in full) the Potency [1] was “inactive”, the Potency [2] was “inactive” and the activity [3] was -79.9%. It also gave an activity change, negative = inhibition [4] of -0.535% [at 19.1 µM], an activity [5] of -4% and an activity [6] of -1.38%. For the same compound, the Potency [7] was “inactive”.

With CC(C)c1cc(C(=O)N2CC[C@H](NC(=O)C3CC3)C2)n[nH]1 the Potency [1] was “inactive”, the Potency [2] was “inactive” and the Potency [8] was “inactive”. For the same compound, the Potency [7] was “inactive”.

For CCc1c(-c2ccccc2)c(-c2ccccc2)nn1-c1ccccc1-c1cccc(OCC(=O)O)c1, the Potency [1] was “inactive”, the Potency [2] was “inactive” and the activity [3] was -1.93%. The activity change, negative = inhibition [4] was 0%, the activity [5] was -56% and the activity [6] was -7.07%. The Potency [7] was “inactive”.

In the case of [N-]=[N+]=N[C@]1(CO)O[C@@H](n2ccc(=O)[nH]c2=O)[C@@H](O)[C@@H]1O, the Potency [1] is reported as “inactive”, the Potency [2] is reported as “inactive” and the Potency [8] is reported as “inactive”. For the same compound, the Potency [7] was “inactive”.

In the case of CS(=O)(=O)c1ccc(-c2nnc(/C=C/c3nnc(-c4ccc(C#N)cc4)o3)n2-c2ccccc2Cl)nc1, the Potency [1] is reported as “inactive”, the Potency [2] is reported as “inactive” and the Potency [8] is reported as “inactive”.

With C=C1C(=O)OC2/C=C(\CO)CC/C=C(\C=O)CC(OC(=O)CC(C)C)C12 (stereo not given) the Potency [1] was 4.01 µM (active), the Potency [2] was 2.26 µM (active) and the activity [3] was -71%. The activity change, negative = inhibition [4] was -0.648%, the activity [5] was -4.38% and the activity [6] was -2.45%. The Potency [7] was “inactive”.
